Assay outcomes from PubChem.
KDM5B inhibitor: blocks human KDM5B histone demethylase activity; Q9UGL1; KDM5B demethylase, FDH-coupled NADH fluorescence (FDH is formaldehyde dehydrogenase); Potency, µM (titrated, usually from 57.7 µM), hits mostly inhibitors; actives 2.6% (n = 220,000); AID 1347165; active = well fitted inhibition curve with a large enough effect; also: 0% is about no effect; nearly all actives have a fitted effect of over 70% in size
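Compound dilutions met 200 nM (final) KDM5BΔAP for 10 min at room temperature before substrate addition. The substrate mix held 12.5 µM H3K4me3 with cofactors 25 µM α-ketoglutarate and 50 µM Fe²⁺. NADH signal gain over 30 min defined activity.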
Active calls of the source: *; i = inactive. Only a selection was taken, and hits are over-represented in it overall. Potency is read from the fitted curve at half-maximal effect.

SMILES | KDM5B inhibitor
COCCn1ccnc1C1CCN(C(=O)c2ccc3n[nH]nc3c2)CC1 | i
COCC(C)Nc1nccc(C2(c3ccccc3Cl)CCNCC2)n1 (stereo not drawn) | 22.4µM*
O=C(COC(=O)c1nn(-c2ccccc2)c(=O)c2ccccc12)Nc1ccccc1Cl | i
CCc1noc(-c2cccn3c(CNC(=O)c4cccnc4)nnc23)n1 | 31.6µM*
CCc1nc(-c2c3n(c(=O)n(Cc4ccc(C)cc4)c2=O)CCCC3)no1 | i
CN(C)C1CCN(c2nccc(C3(c4ccccc4Cl)CCNCC3)n2)C1 (stereo not drawn) | 28.2µM*
COc1ccc(OC2CCN(C(C)=O)CC2)c(C(=O)NC(C)c2cn(C)nc2C)c1 (stereo not drawn) | 31.6µM*
COc1ccc(-c2nc3c(C)cccc3cc2CN2CC[C@@H](O)C2)cc1 | 17.8µM*
Cn1ncc2c(C(=O)N3CCN(c4ncccn4)CC3)cc(-c3ccc(Cl)nc3)nc21 | i
Cc1oc2cc(OCC(=O)NCCCOC(C)C)ccc2c(=O)c1-c1ccccc1 | i
CCSc1nnc(-c2nn(C)c3c2CN(S(=O)(=O)c2ccc4c(c2)CCC4)CC3)n1C | i
CCCCOc1ccc2c(-c3ccccc3)cc(=O)oc2c1C | i
COc1ccc(-c2noc([C@@H]3CCCN3C(=O)CCc3ccccc3)n2)cc1OC | 28.2µM*
CCn1c(SCC(=O)c2ccc[nH]2)nnc1-c1ccc(OC)cc1 | i
Cc1nn(-c2ccc(C(F)(F)F)cc2)c(C)c1[C@@H]1C=C[C@@H](NC(=O)c2cccnc2)C1 | i
Cc1cc(C)c(NC(=O)COC(=O)c2cccc(O)c2)c(Cl)c1 | i
C[C@@H]1CN(C(=O)c2ccc3c(c2)NC(C)(CCCCc2ccccc2)CO3)C[C@H](C)O1 (stereo partly drawn) | 35.5µM*
Cc1cc(C[C@@H]2COC[C@@H]2NC(=O)c2ccccc2-c2ccc(F)cc2)on1 | i
CC(=O)N1CCN(C(=O)CCc2nc(Cc3ccccc3)no2)CC1 | i
COc1ccc(-c2noc(CN3CCCC(C(=O)Nc4ccc(-c5ccno5)cc4)C3)n2)cc1OC (stereo not drawn) | i
CCCCCOc1ccc(/C=C/C(=O)/C=C/c2ccc(OCCCCC)cc2)cc1 | i
COc1cc(C(=O)Nc2ccccc2C(=O)NCc2cccnc2)cc(OC)c1OC | i
COC(=O)/C(C#N)=C\c1ccc(OCc2ccc(Cl)cc2)c(OC)c1 | i
CN1CC(=O)N(c2ccccc2)Cc2c1ncnc2N1CCC(O)CC1 | i
O=C(Nc1ccc2n(c1=O)C[C@H]1C[C@@H]2CN(C(=O)COc2ccccc2)C1)c1ccccc1 | i
SMILES | KDM5B inhibitor
COc1cccc(CCC(=O)N[C@@H]2COCC[C@@H]2Oc2cccc(F)c2)c1 | i
O=C(CN1CCC(c2nc3ccccc3s2)CC1)NC(=O)Nc1ccc2c(c1)OCCO2 | i
CC1Cc2ccccc2N1C(=O)CSc1ncc(C(F)(F)F)cc1Cl (stereo not drawn) | i
CN(Cc1ccco1)C(=O)c1ccc2ncsc2c1 | i
O=C(c1cc(-c2cccnc2)c2nncn2n1)N1CCOCC1 | 89.1µM*
CC(=O)Nc1ncc2c(n1)CC(c1ccc(N(C)C)cc1)CC2=O (stereo not drawn) | i
CC(C)n1cc(-c2cc(C(=O)N(C)Cc3cccnc3)c3cc(F)ccc3n2)cn1 | 25.1µM*
Cc1ccc(C(=O)N2CCN(c3nnc4cccc(C)n34)CC2)cc1C | 25.1µM*
N#Cc1cccnc1Oc1ccc(C(N)=O)cc1 | i
Cn1cnc2cc(-c3cccc4[nH]ncc34)cc(C(=O)NCc3cccnc3)c21 | 39.8µM*
CC(=O)Nc1ccc(S(=O)(=O)N[C@H]2CO[C@H]3[C@@H]2OC[C@H]3OC(=O)Nc2ccccc2)cc1 | i
Cc1ccc(S(=O)(=O)c2nnn3c2nc(N2CCCCC2)c2ccccc23)cc1 | i
O=C(CSc1ncnc2ccccc12)Nc1c(Cl)cccc1Cl | i
COc1ccc(CNC(=O)c2scnc2C)cc1 | i
O=C(Nc1ccc(Cl)cc1Cl)c1ccc2cc[nH]c2n1 | 89.1µM*
Cc1ccc(CNC(=O)Cn2c(CO)cnc2SCC(=O)Nc2c(C)cc(C)cc2C)cc1 | i
CN(C)C(=O)CN1CCCC1c1ccc2c(c1)OCCO2 (stereo not drawn) | i
CNC(=O)N1CCC(C2CCN(Cc3ccc(F)c(OC)c3)C2)CC1 (stereo not drawn) | i
Cn1ccc2c(C(=O)NCCc3cnc[nH]3)nc(-c3ccc(N4CCOCC4)cc3)cc21 | i
CC(C)(C)c1ccc(CS(=O)Cc2ccc(Cl)cc2)cc1 (stereo not drawn) | i
Cc1c(NC(=O)c2c(Cl)cnn2C)cnn1C | i
O=C(CN1CCN(c2ccc(C(F)(F)F)cn2)CC1)NC1CCS(=O)(=O)C1 (stereo not drawn) | i
CC(C)N(C)C(=O)CSc1nc(NC2CC2)c2ccccc2n1 | i
COc1ccc(CNC(=O)C[C@@H]2c3nc(NC(=O)c4c(F)cccc4F)sc3C[C@@H]3[C@](C)(CO)[C@H](O)CC[C@]32C)cc1 | 28.2µM*
COc1ccccc1OCC(=O)Nc1ccc2oc(C)nc2c1 | i
COc1ccc(C(=O)C(C)Oc2ccccc2Cl)cc1 (stereo not drawn) | i
